Screening data as filed in PubChem BioAssay.
In the library only some 3.3% were active in any assay of this set; here they are far more common.
USP1 inh: Inhibitors of USP1/UAF1: Primary Screen. 390,000 compounds, 0.23% hits. Ubiquitin carboxyl-terminal hydrolase 1 (Homo sapiens), O94782. Potency, µM (highest dose often 57.1 µM), most hits filed as inhibitors. recombinant USP1/UAF1, Ub-Rhodamine cleavage fluorescence; note: nearly all actives have a fitted effect of over 60% in size
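In this screen, compounds sit with the deubiquitinase complex (1nM) for 15 min at room temperature before Ub-Rho is added at 150nM final. Fluorescence rise is then followed for 6 reads every 60 seconds.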
USP2a block: qHTS Assay for Inhibitors of Ubiquitin-specific Protease USP2a Using CHOP2 as the Reporter | Potency, µM (highest dose often 38.3 µM), usual class: inhibitors | Ubiquitin carboxyl-terminal hydrolase 2 (Homo sapiens), O75604 | USP2 core, Ub-CHOP2 coupled fluorogenic reporter, 485/531 | 330,000 compounds, 0.01% hits
Target sequence (O75604 whole entry, looked up): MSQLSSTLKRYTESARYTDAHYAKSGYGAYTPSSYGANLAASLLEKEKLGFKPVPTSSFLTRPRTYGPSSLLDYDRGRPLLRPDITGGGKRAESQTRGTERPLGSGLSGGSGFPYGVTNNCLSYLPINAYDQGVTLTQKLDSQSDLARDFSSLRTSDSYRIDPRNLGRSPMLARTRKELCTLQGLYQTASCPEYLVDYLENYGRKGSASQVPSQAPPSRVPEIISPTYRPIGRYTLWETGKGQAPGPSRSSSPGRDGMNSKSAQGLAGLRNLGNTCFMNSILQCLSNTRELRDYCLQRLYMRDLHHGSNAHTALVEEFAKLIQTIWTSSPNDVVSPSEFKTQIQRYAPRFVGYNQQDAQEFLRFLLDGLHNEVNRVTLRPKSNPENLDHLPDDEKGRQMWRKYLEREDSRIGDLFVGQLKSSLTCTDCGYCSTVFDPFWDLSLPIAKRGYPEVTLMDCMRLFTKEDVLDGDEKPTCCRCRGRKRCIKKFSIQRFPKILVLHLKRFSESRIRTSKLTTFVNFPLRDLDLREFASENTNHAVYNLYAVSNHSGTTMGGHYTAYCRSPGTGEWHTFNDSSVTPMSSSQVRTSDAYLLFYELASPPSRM
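USP2 core (10nM final) preincubated 30min RT with compound in 20mM Tris-HCl pH 8.0, 2mM CaCl2, 2mM beta-mercaptoethanol, 0.05% CHAPS; 25nM Ub-CHOP2 plus 25nM reporter substrate added, fluorescence (Ex485/Em531) read after 60min.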
PI5P4Ka inh: qHTS for Inhibitors of phosphatidylinositol 5-phosphate 4-kinase (PI5P4K) | AID 652105, 2013 | max response, % | Phosphatidylinositol 5-phosphate 4-kinase type-2 alpha (Homo sapiens), P48426 | 330,000 compounds, 1.2% hits | PI5P4Kalpha enzyme, ADP-Glo luminescence, 60 min; stronger effect = lower value; active = max response of -50% or lower; inconclusive = between -30% and -50%; inactive = -30% or higher; note: value at the top dose of about 77 µM
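Reactions run in 0.038 M HEPES pH 7.4, 0.28 mM EGTA, 0.1% CHAPS and 5% DMSO, with PI5P4Kalpha, substrate, compound and 5 microM ATP final, one hour at room temperature. Readout is ADP-Glo luminescence.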
WRN helicase inh: qHTS for Inhibitors of WRN Helicase. AID 651768, 2012. Bifunctional 3'-5' exonuclease/ATP-dependent helicase WRN (Homo sapiens), Q14191. Potency, µM (top dose mostly 114 µM), actives largely listed as inhibitors. 360,000 compounds, 0.46% hits. WRN helicase unwinding, fluorescent forked duplex, kinetic; note: nearly all actives have a fitted effect of over 55% in size
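WRN at 20 nM final preincubated with compound 15 min at room temperature; reaction started with 100 nM fluorophore/quencher forked duplex oligonucleotide and 2 mM ATP final. Unwinding followed kinetically by red fluorescence (ex 525, em 598 nm).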
PLK1 PBD inh: qHTS for Inhibitors of PLK1-PDB (polo-like kinase 1 - polo-box domain): Primary Screen. Serine/threonine-protein kinase PLK1 (Homo sapiens), P53350. Plk1 PBD binding of FITC phosphopeptide, fluorescence polarization. Potency, µM, hits mostly inhibitors. 360,000 compounds, 2.8% hits; note: series mostly up to about 57 µM; nearly all actives have a fitted effect of over 65% in size
Of the large screens only hits and unclear results are named; the others gave an inactive call. Unless noted, calls come from the whole dose curve; as a rule, active = well fitted curve in the direction sought with a large enough effect; inconclusive = small, poorly fitted or top-dose-only effect, or another doubt; inactive = no such curve, though single readings can be large; an effect the other way counts as inactive or inconclusive.

COc1cccc(C2C(=O)N(C3CCCCC3)CC(=O)N2Cc2ccc(Cl)cc2)c1 (stereo not given)	none (no result: USP2a block, PI5P4Ka inh, WRN helicase inh, PLK1 PBD inh)
Cc1nc2scc(C)n2c(=O)c1S(=O)(=O)NCc1ccccc1Cl	USP1 inh inconclusive
CC1=C(C(=O)OCc2ccccc2)C(c2ccc3c(c2)OCO3)NC(=O)N1CCCC(=O)O (stereo not given)	PI5P4Ka inh -78.3 (no result: USP2a block)
O=C(CSc1nnc(SCc2ccccc2)s1)N/N=C/C=C\c1ccco1	PI5P4Ka inh -81.9, WRN helicase inh inconclusive, PLK1 PBD inh inconclusive
Cc1ccc2occ(/C=N/NC(=O)c3ccc(Cl)cc3)c(=O)c2c1	none
Cn1cccc1CC(=O)N/N=C/C=C/c1ccco1	USP2a block inconclusive, PI5P4Ka inh -55.3, WRN helicase inh inconclusive
Cc1sc2ncnc(Sc3nnnn3-c3ccccc3)c2c1C	PLK1 PBD inh inconclusive (no result: PI5P4Ka inh)
O=C(O)c1ccccc1C(=O)N1N=C2/C(=C/c3cccc([N+](=O)[O-])c3)CCCC2C1c1cccc([N+](=O)[O-])c1 (stereo not given)	PLK1 PBD inh 67µM
O=C(c1ccc2c(=O)n3c(nc2c1)CCCCC3)N1CCN(c2ccc(F)cc2)CC1	none
CCCCC(=O)NC(c1ccc(N(C)C)cc1)c1ccc2cccnc2c1O (stereo not given)	PLK1 PBD inh 26.7µM
CCC(C)(C)NC(=O)c1cccc(NC(=O)C(C)C)c1	PLK1 PBD inh 21µM
CC(Cc1ccc(O)c(O)c1)C(C)Cc1ccc(O)c(O)c1 (stereo not given)	PI5P4Ka inh -81.6, WRN helicase inh 17.8µM (no result: USP2a block)
CNc1ccc2c3c(cccc13)C(=O)N(C)C2=O	USP2a block inconclusive, WRN helicase inh inconclusive, PLK1 PBD inh 2.99µM
COc1ccc(OC)c(NC(=O)Cn2c(=O)n(-c3ccc(Cl)cc3)c(=O)c3c(C)c(C)sc32)c1	none (no result: USP2a block, PI5P4Ka inh, WRN helicase inh, PLK1 PBD inh)
O=C(N/N=C/c1coc2ccccc2c1=O)c1cc(Br)c(O)c(Br)c1	PI5P4Ka inh -70, PLK1 PBD inh inconclusive
CC1=NN(Cc2ccccc2)C(=O)C1C(c1ccc(Cl)cc1)C(C#N)C#N (stereo not given)	WRN helicase inh inconclusive, PLK1 PBD inh 7.5µM
CCOC(=O)c1c(NC(=O)C2CCCO2)sc(C(=O)OC(C)(C)C)c1C (stereo not given)	PLK1 PBD inh 5.97µM
CN(CC(=O)Nc1cccc(F)c1)C(=O)CSc1ccccc1F	PI5P4Ka inh inconclusive, PLK1 PBD inh 23.8µM
Clc1ccccc1/C=N/c1cc(-c2ccccc2)nn1-c1ccccc1	PLK1 PBD inh 17µM
CCOC(=O)c1c(C)oc2nc(C)nc(N(C)Cc3ccccc3)c12	none (no result: USP2a block, PI5P4Ka inh, WRN helicase inh, PLK1 PBD inh)
CC(=O)c1cccc(NC(=O)CC2S/C(=N/N=C/c3ccccc3)NC2=O)c1 (stereo not given)	none
CC1=C(C(=O)OCc2ccccc2)C(c2ccc([N+](=O)[O-])cc2)NC(=O)N1CCCCCC(=O)O (stereo not given)	PI5P4Ka inh inconclusive
C#CCOc1c(Br)cc(/C=N/O)cc1OCC	none
NC(=O)c1c(NC(=O)C2CCCO2)sc2c1CCCC2 (stereo not given)	PI5P4Ka inh inconclusive, WRN helicase inh inconclusive, PLK1 PBD inh 10.6µM
N#Cc1cc2c([nH]c1=S)CCCC2	PI5P4Ka inh -72.6, PLK1 PBD inh 21.2µM
CC1=NN(c2ccccc2)C(=O)C1N=Nc1ccc(N)cc1 (stereo not given)	PLK1 PBD inh 23.8µM
Cc1ccc(CNC(=O)CN2c3cccc4cccc(c34)S2(=O)=O)cc1	none
O=S(=O)(c1ccccc1)N1N=C(c2ccc(Br)cc2)CC1c1ccco1 (stereo not given)	PI5P4Ka inh inconclusive, PLK1 PBD inh 3µM
CC1=C(C(=O)OCc2ccccc2)C(c2ccccc2Cl)NC(=O)N1CCCCCC(=O)O (stereo not given)	none
C/C(=N\NC(=O)Cc1cccn1C)c1ccco1	none
